# Experimental data: PubChem BioAssay AID1851 (National Center for Advancing Translational Sciences (NCATS), 2009)
# Among all 16,000 compounds or so, about 2,600 (16%) were called active. Not shown: some 20% with an inconclusive outcome. The list is a sample of the results. Values without a mark were called inactive. Calls come from the whole dose curve; as a rule, active = well fitted curve in the direction sought with a large enough effect; inconclusive = small, poorly fitted or top-dose-only effect, or effect the other way; inactive = no such curve, though single readings can be large or run the other way.
# Biological target: Cytochrome P450 2D6 (Homo sapiens) (UniProt P10635)
# Sequence (P10635 whole entry, looked up): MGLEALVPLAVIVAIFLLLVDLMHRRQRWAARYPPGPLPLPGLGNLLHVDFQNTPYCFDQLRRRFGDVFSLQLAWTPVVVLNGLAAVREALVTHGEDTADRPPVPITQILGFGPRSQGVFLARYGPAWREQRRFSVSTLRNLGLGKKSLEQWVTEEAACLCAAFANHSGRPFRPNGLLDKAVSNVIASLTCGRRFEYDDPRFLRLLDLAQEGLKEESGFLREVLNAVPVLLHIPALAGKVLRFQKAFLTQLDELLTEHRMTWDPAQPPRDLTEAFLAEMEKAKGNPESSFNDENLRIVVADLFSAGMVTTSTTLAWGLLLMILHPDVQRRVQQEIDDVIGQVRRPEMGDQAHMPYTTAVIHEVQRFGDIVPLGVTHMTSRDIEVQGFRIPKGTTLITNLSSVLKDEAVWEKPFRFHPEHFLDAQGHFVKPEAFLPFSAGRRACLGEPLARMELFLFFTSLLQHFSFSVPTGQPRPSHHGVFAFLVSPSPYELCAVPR
# Experiment: Cytochrome panel assay with activity outcomes
# Details: recombinant CYP, pro-luciferin dealkylation, luminescence, p450-cyp2d6; series mostly up to 57.1 µM; activity, negative = inhibition: at the top concentration
# % is set by controls: 0 for no effect and ±100 for the full control effect.
SMILES,"activity, negative = inhibition",AC50
CCOC(=O)CCCNC(=O)CCCNC(=O)C(c1ccccc1)c1ccccc1,–,0.891 µM (active)
CC(=O)OC[C@@H]1O[C@@H](O/N=C2/C[C@@H](O)[C@@H](O)[C@@H]3[C@@H]4C(=O)N(C(C)(C)C)C(=O)[C@H]4CC[C@H]23)[C@H](OC(C)=O)[C@H](OC(C)=O)[C@@H]1OC(C)=O,3.1% [at 11.4 µM],–
CC(C)Oc1cccc(-n2c(CCc3c[nH]c4ccc(Br)cc34)nc3ccccc3c2=O)c1,5.78%,–
Cc1ccc(N[C@H](c2ccccc2)c2ccc3cccnc3c2O)cc1,-11.8% [at 11.4 µM],–
Cc1ccc(C(=O)O/N=C/c2c(Cl)n(C)c3ccccc23)cc1,24.3%,–
Cc1cccc(NC(=O)c2cccc(N3C(=O)C4C5CCC(C5)C4C3=O)c2)c1C (configuration not stated),4.27%,–
Cc1cc(C)nc(SCc2nnc(SCC(N)=O)n2Cc2ccco2)n1,-5.05%,–
COc1ccc(C(=O)NCc2ccc(-c3nc4ccccc4s3)cc2)cc1,-11.6%,–
CCc1cc(Cl)c(OC)c(C(=O)NC[C@@H]2CCCN2CC)c1O,–,0.0501 µM (active)
O=C(O)CC(c1cccc2ccccc12)n1cccc1 (configuration not stated),29.7%,–
CC1=NCC[N@@+]1(CCc1ccccc1)Cc1ccccc1,–,0.0501 µM (active)
CCCCc1cc(=O)oc2cc(OCC(=O)N(CC)CC)ccc12,–,12.6 µM (active)
Cc1ccccc1-c1ccc2ncnc(-n3ccnc3)c2c1,–,25.1 µM (active)
O=c1[nH]c(SCc2cccc([N+](=O)[O-])c2)nc2nc[nH]c12,10.7% [at 11.4 µM],–
CCOC(=O)c1cc(NC(=O)c2ccc(C)cc2)c(=O)oc1-c1ccccc1,4.01%,–
Cc1ccccc1-c1nc(N(C)Cc2ccco2)c2ccccc2n1,–,3.16 µM (active)
CC(C)CCNC1=NCCCCC1,–,12.6 µM (active)
CN(C)c1ncc2nc(-c3cccs3)c(=O)n(C[C@H]3CCCO3)c2n1,14.3%,–
COc1ccc(CNc2ccnc(-c3cccnc3)n2)c(OC)c1,–,10 µM (active)
Cc1nnc(SCC(=O)NCC2CCCCC2)n(N)c1=O,-11.6%,–
Cc1ccc(Oc2nn[nH]n2)cc1,16.1%,–
COc1ccc(-c2nnc(SCc3cccc(C)c3)n2N)cc1,–,14.1 µM (active)
C=CC[N+]1(CC#CCOC(c2ccccc2)c2ccccc2)CCOCC1,–,7.08 µM (active)
CCOC(=O)c1c(C)n(C)c2ccc(OC(=O)c3ccco3)cc12,-24.3%,–
NS(=O)(=O)c1ccc(NC(=O)Nc2cccc3ccccc23)cc1,-5.78% [at 11.4 µM],–
O=C1CC2(CCCC2)CC(=O)N1CCCCNC[C@H]1COc2ccccc2O1,–,5.01 µM (active)

SMILES,"activity, negative = inhibition",AC50
COc1cc(C(=O)NC(=S)Nc2ccc(Cl)c(C(=O)O)c2)cc(OC)c1OC,1.96%,–
COC(=O)c1c(-c2ccc3ccccc3c2)csc1NC(=O)Cc1ccc(OC)c(OC)c1,9.92%,–
COc1cc2c(cc1OC)C(C(=O)N1CCOCC1)C(c1cccs1)N(C)C2=O (configuration not stated),10.7%,–
COc1ccc(N(C)S(=O)(=O)c2ccc3c(c2)CCC(=O)N3)cc1,-12.3%,–
O=C(Nc1cc(C(F)(F)F)ccc1N1CCCCC1)c1ccc(Br)o1,0.271%,–
Cn1cc(C(=O)c2ccc(Cl)cc2Cl)cc1C(=O)O,11.2%,–
COc1ccc(CNc2ccnc(-c3ccc(N(C)C)cc3)n2)c(OC)c1,–,12.6 µM (active)
CS(=O)(=O)N1CCC[C@@]2(CCN(c3ncccn3)C2)C1,3.87%,–
CC(C)(O)C#Cc1ccc(C(=O)NCc2cccs2)s1,–,22.4 µM (active)
O=C(CC(=O)N/N=C\c1c(Cl)cccc1Cl)NCc1ccccc1,-29.6%,–
CC1=C(C#N)C(Nc2ccc(Cl)cn2)(C(F)(F)F)C(=O)N1 (configuration not stated),-11.3%,–
CCOC(=O)c1cc2c(C(F)(F)F)cc(-c3ccccc3)nc2o1,-0.763%,–
CC(/C=N/n1c(-c2cccnc2)n[nH]c1=S)=C\c1ccccc1,–,7.08 µM (active)
COc1cnc(-c2ccccn2)nc1Sc1c(Cl)cccc1Cl,-25%,–
O=C(O)c1ccc2c3c1cccc3c(=O)n1c3ccccc3nc21,–,15.8 µM (active)
CN(C)S(=O)(=O)c1nc(Cl)c2[nH]cnc2n1,9.4% [at 11.4 µM],–
CC(C)(C)c1ccc(C(=O)NCc2ccc(Cl)cc2)cc1,23.5%,–
COc1ccccc1/C=C/C(=O)c1c2c(c(C)[nH]c1=O)CCCC2,–,inactive
CC(OC(=O)Cn1c(C(F)(F)F)nc2ccccc21)C(N)=O (configuration not stated),0.379%,–
O=C(OCc1ccccc1)/C(=C/c1ccc(Cl)cc1)NC(=O)c1ccccc1Cl,3.78%,–
C(/C=C/c1ccco1)=N/N1CCN(c2ccccc2)CC1,-7.09%,–
BrC(c1cccc2ccccc12)c1cccc2ccccc12,11.2% [at 11.4 µM],–
C=C[C@@]1(C)CC(=O)[C@@]2(O)[C@@]3(C)[C@@H](O)CCC(C)(C)[C@@H]3[C@H](O)[C@H](OC(C)=O)[C@@]2(C)O1,13.2%,–
N#Cc1cccc(NC(=O)N2CCCC3(CCN(C(=O)c4csnn4)CC3)C2)c1,-2.2%,–
COc1ccc(NC(=O)COc2ccc(CNCCCN3CCOCC3)cc2OC)cc1,-25.3%,–
Cc1ccccc1-c1nccc(-n2ccnc2)n1,–,10 µM (active)

SMILES,"activity, negative = inhibition",AC50
CC(=O)Nc1ccc(-c2cc(-c3ccc(NC(C)=O)cc3)nc(-c3ccccc3)n2)cc1,-3.17%,–
Nc1cc(Cl)nc(N/N=C/c2ccccc2[N+](=O)[O-])n1,0.464%,–
O=c1cnc2cncnc2n1Cc1ccccc1,-8.52%,–
COc1ccc2c(c1)CCCC21NC(=O)N(CC(N)=O)C1=O (configuration not stated),11.4%,–
CN(Cc1ccco1)c1nc(-c2ccccc2C(F)(F)F)nc2ccccc12,–,7.94 µM (active)
COc1ccc(NCc2nnc(SCc3ccccc3)n2-c2ccc(OC)cc2)cc1,-28.7%,–
Cn1cccc1C(=O)N1CCC2(CC1)CN(Cc1ccc(C#N)cc1)C2,4.08%,–
CC(C)(C)CC(C)(C)c1cc(O)c(O)c(CN2CCCCC2)c1,-16.1% [at 11.4 µM],–
Nc1ccc(N(c2ccccc2)c2ccc(N)cc2)cc1,–,14.1 µM (active)
Cc1ccc(NC(=S)NC2CCCC2)cc1,-23.7%,–
O=C(Nc1ccccc1)c1ccccc1CC[N+](=O)[O-],7.91%,–
Cc1ccc(CNCC(O)(c2ccc(F)cc2)c2ccc(F)cc2)cc1,–,1 µM (active)
CCOC(=O)c1c(NC(C)=O)sc2c(OC)cccc12,3.56%,–
CC(C)CO/N=C1/[C@H]2O[C@@H]2[C@@H](O)[C@H]2[C@H]1CCn1c(=O)n(C)c(=O)n12,1.5% [at 11.4 µM],–
Cc1cc2nnc(SCC(=O)N3CCN(c4ccccc4)CC3)n2c(N)n1,3.62%,–
COc1cccc(CNC(=O)C2CCN(S(=O)(=O)N3CCCCC3)CC2)c1,-15.4%,–
O=C(CS(=O)c1cccc(Cl)c1)Nc1ccccc1Cl (configuration not stated),-31.7%,–
N=c1sc2ccccc2n1CCS (tested in a mixture with another compound),–,0.316 µM (active)
CN(C)CCCn1cc(C2=C(c3c[nH]c4ccccc34)C(=O)NC2=O)c2ccccc21,-1.97%,–
CN(C)c1ncc2nc(-c3ccc(F)cc3)c(=O)n(Cc3cccs3)c2n1,–,inactive
O=S(=O)(/N=C(/Nc1ccc(F)cc1F)c1ccc(Cl)cc1)c1ccccc1,11.4%,–
CCN(CC)c1ccc(/C=C/c2nc3ccccc3s2)cc1,–,28.2 µM (active)
COc1ccccc1-c1nc(N2CCN(C)CC2)c2ccccc2n1,-14.6%,–
O=C(O)c1cc(-c2ccncc2)nc2ccccc12,8.68% [at 11.4 µM],–
Clc1ccc(CSC2=NCCN2)cc1Cl,–,3.16 µM (active)
O=C(O)CCCCCNC(=O)c1ccncc1,-0.821%,–

SMILES,"activity, negative = inhibition",AC50
COc1ccc(NC(=O)N2CCCC3(CCN(S(C)(=O)=O)CC3)C2)cc1,-0.845%,–
CCOc1cc(-c2noc(N)c2C#N)cc(OCC)c1OCC,-9.64%,–
O=C(Nc1ccccc1)OC[C@H](CN1CCCCC1)OC(=O)Nc1ccccc1,–,0.398 µM (active)
COc1ccc(C(=O)N/N=C(\C)Cn2nc([N+](=O)[O-])cc2C)cc1,-23.1%,–
O=[N+]([O-])c1ccc2nc(-c3ccccc3)n(OCc3ccc(Cl)cc3)c2c1,–,6.31 µM (active)
CNc1cc(-c2ccccc2C(F)(F)F)ncn1,-2.24%,–
CN(C(=O)Cn1nnc(-c2cccc(C(F)(F)F)c2)n1)C1CCCCC1,27.7%,–
CCC(=O)Nc1cc2c(cc1C(=O)c1ccccc1)OCCO2,-0.416%,–
O=[N+]([O-])c1c(NCCO)cc(Sc2nc3ccccc3s2)c2nonc12,–,14.1 µM (active)
CO[C@H]1COC(=O)C/C=C\[C@H](C)COC(=O)[C@@H](OCc2ccccc2)/C=C\[C@@H]1C,-13.9% [at 11.4 µM],–
COc1ccc(Br)cc1/C=C/C(=O)Nc1c(C)cccc1C,-29.7%,–
COc1ccc(O[C@H]2C=C[C@@H](c3ccccc3)O[C@@H]2CO/N=C(\C)CCN2CCc3nc(-c4ccccc4)c(-c4ccccc4)cc3C2)cc1,-14.1% [at 11.4 µM],–
C=CCNC(=O)c1cccn1-c1ccsc1C(=O)OC,15.1%,–
CN1CCN(c2ncc3nc(-c4cccs4)c(=O)n(C[C@H]4CCCO4)c3n2)CC1,-2.95%,–
COc1ccc(Nc2cc(C(=O)NCCCN3CCN(C)CC3)c3ccccc3n2)cc1,-17.4%,–
Cc1ccc(-n2c(C)cc(C(=O)CSc3n[nH]c(N)n3)c2C)cc1,-0.813%,–
CN(c1ccc(C(=O)NCc2ccccn2)cc1)S(C)(=O)=O,0.808%,–
CN(C)CCCN1CC(C(=O)O)CC1=O (configuration not stated),19%,–
CC(=O)NCCNc1ncncc1-c1ccccc1C(F)(F)F,-20.6%,–
CCn1cc(C(=O)O)c(=O)c2cnc(N3CCNCC3)nc21,9.12% [at 25.6 µM],–
Cc1csc(NC(=O)CNS(=O)(=O)c2cccs2)n1,1.06%,–
C=CCn1c(=O)c2c(nc(-c3ccc(S(=O)(=O)O)cc3)n2C)n(C)c1=O,7.35%,–
CN(C)C(=O)c1ccc(-c2cncnc2NCCN2CCOCC2)cc1,-9.47%,–
N#C/C(=C\N1CCNC1=S)C(=O)c1ccc2ccccc2c1,-0.81% [at 11.4 µM],–
